tested on: Plasmodium falciparum; assay: GSK_TCMDC: Inhibition of Plasmodium falciparum Dd2 in whole red blood cells, using parasite LDH activity as an index of growth. Test compounds present at 2uM; format: functional

Compound	Inhibition [%]
CNS(=O)(=O)c1ccc2c(c1)nc(C1CCN(CC3CCC(NC(=O)/C=C/c4ccc(Cl)c(Cl)c4)CC3)CC1)n2C (stereo not drawn)	96
Nc1nc(N)c2c(ccc3nn(C4CCCC4)cc32)n1	3
Clc1ccc(CNc2nc(NCCc3c[nH]cn3)nc(N3CCCC4CCCCC43)n2)cc1 (stereo not drawn)	100
COc1cc(Nc2ncnc3cc(OC)c(OC)cc23)cc([N+](=O)[O-])c1.Cl	6
CCOc1cc(C)ccc1C1CCN(CCCCNC(=O)c2ccc(-c3ccc(C(F)(F)F)cn3)cc2)CC1.Cl	45
O=C(NC1CCCCC1)C1CCCN(C(=O)c2ccc(O)c(-c3ccc(Cl)c(Cl)c3)c2)C1 (stereo not drawn)	42
Cc1ccc(-c2nc3ccccc3o2)cc1NCc1cc(Cc2ccccc2)ccc1O	50
CN1CCN=C1c1ccc(NC(=O)Nc2ccc(C3=NCCN3C)cc2)cc1.Cl	69

tested on: HepG2; assay: GSK_TCMDC: Percent inhibition of human HepG2 cell line. Test compounds present at 10uM.; format: functional

Compound	Inhibition [%]
O=C(Nc1ccc(-c2ccccc2)cc1)Nc1cccc(Cn2cnc(N3CCCNCC3)cc2=O)c1.O=C(O)C(F)(F)F	8
O=C(O)C(F)(F)F.OCCN1CCN(Cc2ccc(-c3cccc(-c4nc5cc(F)ccc5[nH]4)c3)cc2)CC1	21
Fc1ccc(Nc2ccnc3cc(-c4cccc(CNCCN5CCOCC5)c4)ccc23)c(Cl)c1	26
Cc1ccc(/C=C/C(=O)NC2CCC(N3CCC(c4ccccc4C)CC3)CC2)cc1C (stereo not drawn)	12
O=C(N[C@@H](CC1CCCCC1)C(=O)NC1CCCc2ccccc21)c1ccc(O)c(-c2ccc(Cl)c(Cl)c2)c1 (stereo partly drawn)	1
CCN(C(=O)c1ccc(NC(=O)c2cccs2)cc1)c1nc2c(C)cccc2s1	24
Cc1[nH]c(C)c(-c2ccc(OCc3ccc(F)cc3)cc2)c(=O)c1Br	16
O=C(/C=C/c1ccc(Cl)c(Cl)c1)NCCCCCN1CC[C@H](NC(=O)c2sc3ccccc3c2Cl)C1	26
CC(=O)O.COc1ccc(CNc2ccc3nc(N)nc(N)c3c2)cc1	39
Cc1ccc(NCc2cccc(F)c2)cc1S(=O)(=O)N[C@@H]1CCN(C#N)C1	13
NC12CC3CC(CC(C3)C1)C2 [AMANTADINE]	31
COc1ccccc1/C=C/C(=O)NC1CCC(CCN2CCc3ccc(-c4cc(C)no4)cc3CC2)CC1.Cl (stereo not drawn)	47
COc1cc2ncnc(Nc3ccc(OCc4ccccc4)c(OCc4ccccc4)c3)c2cc1OC.Cl	4
CC(C)CCN(Cc1cncn1Cc1cccc(C(F)(F)F)c1)C(=O)c1cncc(-c2ccccc2)c1	15
CC(C)c1nc2c(N)nc(N)nc2nc1N	64
CCOC(=O)c1cc(C(=O)NCCCCN2CCC(c3ccc4c(c3OC)CCCC4)CC2)ccc1-c1ccc(C(F)(F)F)cc1	100
COc1cc(-c2nc3ccc(N4CCN(C)CC4)cc3[nH]2)cc(OC)c1OC	6
O=C(Nc1ccc(-c2ccccc2)cc1)Nc1ccc2c(c1)CCNCC2.O=C(O)C(F)(F)F	41
O=C(Nc1cccc(-c2nn3ccccc3c2-c2ccnc(Nc3cccc(N4CCCC4=O)c3)n2)c1)c1cc(F)ccc1F	59
COc1ccc2nccc([C@@H](O)CN3CCC(NC(=O)/C=C/c4ccc5[nH]c(=O)ccc5c4)CC3)c2c1	2

Compound	Inhibition [%]
Cc1cc(=O)c2cc(Oc3cccc(OC(F)(F)F)c3)ccc2[nH]1	9
O=C(/C=C/c1ccc2ccccc2c1)NCCCCCN1CCC(c2c[nH]c3ccccc23)CC1	18
O=[N+]([O-])c1cccc(S(=O)(=O)N2CCN(CC(O)COc3ccc(-c4ccccc4)cc3)CC2)c1 (stereo not drawn)	11
Cc1cc(NC(=O)Nc2cccc(N(C)C)c2)c2ccccc2n1	0
CC(=O)Nc1ccc(CN2CCC(NC(=O)c3ccc(-c4cccc(C(F)(F)F)c4)s3)CC2)cc1.O=C(O)C(F)(F)F	35
CCNc1cc(C(=O)N[C@@H](Cc2ccccc2)[C@H](O)CNCCc2cccc3ccccc23)cc(N2CCCC2=O)c1.O=CO	12
NC1CCN(c2nc(NCCCc3ccc(O)cc3)nc(NCc3ccccc3-c3ccccc3)n2)CC1.O=C(O)C(F)(F)F	11
COC(=O)c1ccc2nc(-c3ccc(/C=C/C(=O)NC4CCN(Cc5ccccc5)CC4)cc3)[nH]c2c1	12
CCNc1cc(C(=O)N[C@@H](Cc2ccco2)[C@H](O)CNC2CCCCC2)cc(N2CCCCS2(=O)=O)c1.Cl	14
COc1ccc(-c2ccc(NC(=O)c3cccc(Cl)c3)cc2)cc1CNC(C)C.O=C(O)C(F)(F)F	26
O=[N+]([O-])c1ccc(Nc2nc(NCc3ccccc3)nc(N/N=C/c3ccccc3[N+](=O)[O-])n2)cc1	18
COc1cc2nc(NCCc3ccccc3)nc(NCc3cnn(C)c3C)c2cc1OC	13
CNS(=O)(=O)c1ccc2c(c1)nc(C1CCN(CC3CCC(NC(=O)/C=C/c4ccc(Cl)c(Cl)c4)CC3)CC1)n2C (stereo not drawn)	5
Nc1nc(N)c2c(ccc3nn(C4CCCC4)cc32)n1	44
Clc1ccc(CNc2nc(NCCc3c[nH]cn3)nc(N3CCCC4CCCCC43)n2)cc1 (stereo not drawn)	10
COc1cc(Nc2ncnc3cc(OC)c(OC)cc23)cc([N+](=O)[O-])c1.Cl	8
CCOc1cc(C)ccc1C1CCN(CCCCNC(=O)c2ccc(-c3ccc(C(F)(F)F)cn3)cc2)CC1.Cl	55
O=C(NC1CCCCC1)C1CCCN(C(=O)c2ccc(O)c(-c3ccc(Cl)c(Cl)c3)c2)C1 (stereo not drawn)	22
Cc1ccc(-c2nc3ccccc3o2)cc1NCc1cc(Cc2ccccc2)ccc1O	45
CN1CCN=C1c1ccc(NC(=O)Nc2ccc(C3=NCCN3C)cc2)cc1.Cl	7

From ChEMBL document CHEMBL1157539, “Thousands of chemical starting points for antimalarial lead identification” (Nature, 2010)
